Laboratory results from ChEMBL document CHEMBL3988442, “University of Dundee, Small-Polar-MMV Screening Library” (2021).
Screen size: about 67,000 compounds; about 300 (0.45%) showed an effect of 50% or more. The sample as a whole holds a higher share of strong results than the screen did.

These molecules were tested against Polyketide synthase Pks13 (Mycobacterium tuberculosis (strain ATCC 25618 / H37Rv)) (UniProt I6X8D2) (assay: Mycobacterium tuberculosis Polyketide synthase 13 Thioesterase (PKS13)). Conditions: 30 µM.
Chain of Polyketide synthase Pks13 (Mycobacterium tuberculosis (strain ATCC 25618 / H37Rv)) (I6X8D2 whole entry): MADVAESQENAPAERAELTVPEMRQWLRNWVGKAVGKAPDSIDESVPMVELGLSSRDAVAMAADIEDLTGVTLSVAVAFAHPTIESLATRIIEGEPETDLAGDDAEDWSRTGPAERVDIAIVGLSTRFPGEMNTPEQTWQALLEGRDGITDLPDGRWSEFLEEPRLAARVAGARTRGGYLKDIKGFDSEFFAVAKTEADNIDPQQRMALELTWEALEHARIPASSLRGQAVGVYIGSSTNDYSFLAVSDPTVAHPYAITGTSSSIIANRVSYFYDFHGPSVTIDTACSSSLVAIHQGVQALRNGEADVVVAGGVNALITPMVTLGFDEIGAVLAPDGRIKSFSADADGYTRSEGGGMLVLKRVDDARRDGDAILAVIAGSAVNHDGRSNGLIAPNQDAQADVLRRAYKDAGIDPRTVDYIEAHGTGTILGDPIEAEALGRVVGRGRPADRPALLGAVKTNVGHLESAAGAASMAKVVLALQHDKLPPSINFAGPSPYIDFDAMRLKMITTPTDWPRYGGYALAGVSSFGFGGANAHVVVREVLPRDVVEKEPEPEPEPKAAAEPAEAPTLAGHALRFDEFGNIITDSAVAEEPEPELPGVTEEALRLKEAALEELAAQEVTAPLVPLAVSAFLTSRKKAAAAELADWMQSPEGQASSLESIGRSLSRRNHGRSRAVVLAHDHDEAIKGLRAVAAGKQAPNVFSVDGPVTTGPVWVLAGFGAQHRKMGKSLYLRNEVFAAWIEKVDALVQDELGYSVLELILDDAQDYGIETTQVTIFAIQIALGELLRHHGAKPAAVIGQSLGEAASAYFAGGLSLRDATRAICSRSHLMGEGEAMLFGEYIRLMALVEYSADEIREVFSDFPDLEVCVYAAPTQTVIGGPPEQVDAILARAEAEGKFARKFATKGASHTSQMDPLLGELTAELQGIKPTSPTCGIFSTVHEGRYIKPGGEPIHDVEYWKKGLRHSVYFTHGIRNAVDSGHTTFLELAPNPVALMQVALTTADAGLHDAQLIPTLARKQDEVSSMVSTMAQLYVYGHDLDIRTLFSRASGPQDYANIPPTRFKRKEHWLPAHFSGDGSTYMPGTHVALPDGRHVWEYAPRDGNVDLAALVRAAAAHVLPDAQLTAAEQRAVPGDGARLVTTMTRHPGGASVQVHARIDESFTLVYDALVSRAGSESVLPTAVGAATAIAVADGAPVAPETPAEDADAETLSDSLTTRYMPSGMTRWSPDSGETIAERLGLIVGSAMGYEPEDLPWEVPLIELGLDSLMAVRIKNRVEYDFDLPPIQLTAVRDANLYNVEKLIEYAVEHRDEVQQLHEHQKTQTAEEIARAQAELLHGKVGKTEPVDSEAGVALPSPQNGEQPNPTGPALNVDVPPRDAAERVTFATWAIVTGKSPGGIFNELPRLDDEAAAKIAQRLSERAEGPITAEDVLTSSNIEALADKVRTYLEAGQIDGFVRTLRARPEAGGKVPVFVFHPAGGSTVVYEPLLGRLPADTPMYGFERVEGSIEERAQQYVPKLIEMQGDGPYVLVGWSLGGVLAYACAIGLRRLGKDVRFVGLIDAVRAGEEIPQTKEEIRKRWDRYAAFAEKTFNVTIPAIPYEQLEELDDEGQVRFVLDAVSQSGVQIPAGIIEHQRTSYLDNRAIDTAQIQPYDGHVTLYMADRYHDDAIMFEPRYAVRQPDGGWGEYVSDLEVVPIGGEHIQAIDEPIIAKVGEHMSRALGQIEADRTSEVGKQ
Assay type: functional
Set-up: scale not given: in the data most compounds retested in dose-response had high values

Compound	Percent Effect [%]
CN1CCc2cc(C(=O)N(C)C)c(NCC3CC3)nc2CC1	-5.51
O=C([C@H]1C[C@H]2OCC[C@H]2N(C(=O)c2ccccn2)C1)N1CCCCO1	-25.9
O=C(c1ccco1)N1C[C@H]2CCCN(CC3CCOCC3)[C@H]2C1	0.0598
CC1(C(=O)NCc2cccnc2Oc2ccc(F)cc2F)CCCNC1 (stereo unspecified)	-16.5
CCCOc1cccc(NS(=O)(=O)c2cc(C(=O)O)cs2)c1	40.8
Cc1nn(C)cc1-c1ccnc(N(C)Cc2cnn(C)c2)n1	-7.71
Cc1nccc([C@@H]2C[C@@H]3CCN(Cc4cccs4)C[C@H]3O2)n1	-9.54
CCOCCC(=O)N1CCc2cccc(S(=O)(=O)N3CCOCC3)c2C1	59.9
CC1CCc2nc(O)c(C(=O)NCCN(C)C)cc2C1 (stereo unspecified)	-47.6
O=C(CO[C@@H]1CC[C@H]2[C@H]1OCCN2c1ncccn1)N1CCCC1	-31.3
Cc1cccc(CN2C[C@@H]3COC[C@]3(COc3cccnc3)C2)n1	8.46
Cn1cc(-c2cc(C(F)F)n3nc(CCC(=O)O)nc3n2)cn1	51.2
CC(C)Nc1nc2c(cc1C(=O)NCC1CC1)CCN(C)CC2	90.8
Cn1ccc(C(=O)NCc2ccc(CN3CCCC3)cc2)cc1=O	-2.41
CC(O)CN1CCC(CNCc2cccc(C(=O)N(C)C)c2)CC1 (stereo unspecified)	-0.155
Cc1ccc(Cl)cc1C(=O)N1CCC2(CC1)c1ccccc1[C@@H](N)[C@@H]2O	-27.1
O=C1[C@@H]2CCN(C3CCOCC3)C[C@@H]2OCCN1Cc1cccnc1	-7.59
Cc1nnsc1C(=O)N1CC[C@H](c2ccccc2)[C@@H]2[C@H]1CCCCN2C	56.9
Cc1ccc(N2CC[C@H]3OCC[C@@]3(C(=O)N3CCCO3)C2)nn1	-34
COCCNC(=O)c1cc(-c2cc[nH]n2)n2ccccc12	47.6
N#Cc1cccnc1N1CCCC(CO)(Cc2ccc(F)cc2)C1 (stereo unspecified)	-5.66
O=C(Cc1cccc(F)c1)N1CCc2ncnc(NC3CCC3)c2CC1	-11.9
CCCSCC(=O)N1C[C@H]2CC[C@@H]1CN(c1ncccn1)C2	-17
COCCN1C[C@H]2[C@@H](C1)N(C(=O)CCc1ccccc1)CC[C@H]2OC	-5.76
Cc1nc2c(c(N(C)C)n1)CCN(C(=O)c1ccc(N)nc1)C2	-0.177
N#Cc1ccc(N2CCCC(CO)(CCOc3ccccc3)C2)nc1 (stereo unspecified)	13.8

Compound	Percent Effect [%]
O=C(c1cnc2c(cnn2C2CCCC2)c1)N1CCN(CCO)CC1	90.8
CCCc1ccc(C(=O)N2CCc3c(nc(C)nc3N(C)C)C2)cc1	6.78
Cc1cc(C)n(-c2cncc(NCCNC(=O)CC3CCCC3)n2)n1	-10.3
Cc1noc(CNc2ccc(CC(=O)N3CCSCC3)cc2)n1	70.3
Cc1ccn2c(=O)cc(CSCC(=O)Nc3nnc(C(C)C)s3)nc2c1	-42
COc1ccc(C2CCCN2C(=O)c2cc3c([nH]c2=O)CCC3)cc1 (stereo unspecified)	57.9
COc1ncccc1NC(=O)NC(C)c1nncn1C (stereo unspecified)	-5.35
Cc1c(C2=NS(=O)(=O)N(C)C(C(=O)Nc3ccc(Br)cc3)=C2)cnn1C	47
Cc1ccc(CN2CC[C@H]3O[C@@H](C(=O)N4CCCO4)CC[C@H]32)s1	-20.3
O=C(Nc1ccccn1)C1CC(=O)N(Cc2ccccn2)C1 (stereo unspecified)	-26.6
Cc1nnc([C@H]2CC[C@@H]3[C@@H](CCN3Cc3c(C)noc3C)O2)o1	-7.83
CC(C)(CO)CCCNC(=O)NC1(C)Cc2ccccc2C1	0.272
CNC(=O)c1cc2c(nc1NCC1CC1)CCN(S(C)(=O)=O)CC2	55.9
Cc1ccc(N2CC[C@H]3C[C@H](C(=O)NCc4ccco4)O[C@@H]3C2)cc1	-20.4
CC(C)N1Cc2cccc(NCC(=O)N(C)C3CCCCC3)c2C1	81.9
O=C([C@H]1C[C@H]2OCC[C@H]2N(Cc2ccccn2)C1)N1CCCCO1	-14.6
c1ccc(COC[C@H]2CC[C@H]3[C@H](CCN3c3ncccn3)O2)nc1	-8.11
CCOc1cccc(NS(=O)(=O)c2cc(C(=O)O)cs2)c1	0.586
CC(=O)N1CCO[C@@H]2CN(C(=O)NCc3ccccc3)CC[C@@H]2C1	-30.5
O=C(CC1CC1)N[C@@H]1CN(Cc2nccs2)C[C@@H]2CCCO[C@@H]21	-33.5
CC(=O)N1CCC(NC(=O)c2cc(S(N)(=O)=O)ccc2C)CC1	-0.331
Cc1cccc(CN2CC[C@H]3[C@H]2CCN3C(=O)c2cnn(C)c2)n1	3.27
CCN(CC)C(=O)c1nnc2ccc(N3CCOCC3)cc2n1	51.7
O=C(CCn1cncn1)N1C[C@H]2CC[C@@H]1CN(Cc1ccncc1)C2	0.614
CC(=O)c1cc(CN2C[C@H]3CC[C@@H]2CN(S(=O)(=O)N(C)C)C3)cs1	-12.2
CC(=O)NC(C)C(=O)Nc1ccc(OCc2cccc(F)c2)cc1C (stereo unspecified)	-35.8

Compound	Percent Effect [%]
CN(C)C(=O)c1nc(-c2ccc(S(C)(=O)=O)cc2)c2ccccn12	48.7
Cc1csc(CCNCc2cnc3c(c2)c(C)nn3C)n1	-13.2
Cc1cccc(-c2ccc(C(=O)NCC(C)(C)C(N)=O)c(=O)[nH]2)c1	57.5
Cc1csc([C@H]2C[C@@H]3CCN(C(=O)c4cnccn4)C[C@H]3O2)n1	-30.8
CCc1nc(C2CCCN2C(=O)c2ncoc2CC)no1 (stereo unspecified)	-6.87
O=C(NCC1CC1)[C@H]1C[C@@H]2CCN(Cc3nccs3)C[C@@H]2O1	-42.1
O=C(c1cnco1)N1C[C@@H]2CC[C@H](Oc3ccccc3F)[C@@H]2C1	6.58
CCC(=O)NCC(=O)NCC(C)(C)c1cccc(Br)c1	50.4
CNC(=O)c1cc2c(nc1NCC(C)C)CCN(S(=O)(=O)C1CC1)CC2	-13.9
O[C@@]1(c2ccccn2)CC[C@H]2CN(Cc3cccc(Cl)c3Cl)C[C@H]21	-48.7
CC(C)(C)c1nc(CNc2ccccc2SCCC(N)=O)cs1	6.99
Cc1cc(-c2cnn(CCNC(=O)C3CC3)c2C2CC2)on1	-12
CN1CCC(c2cc(C(F)(F)F)n3ccnc3n2)CC1	-20.7
Cc1ccc(CN2CCCC(c3nn(C)c4nccnc34)C2)s1 (stereo unspecified)	115
Cc1nc2c(cc1C(=O)O)CCN(CC1CC1)CC2	-19.8
CC(C)(NC(=O)c1ccc(-c2ccc(F)cc2)s1)C(N)=O	-17.8
CN(C)C(=O)N1CCN(CCCc2ccccc2)[C@H]2CS(=O)(=O)C[C@H]21	-15
O=C(COCc1ccccc1Cl)N1CCN(c2ccc(Br)cn2)CC1	63.1
CN(Cc1cncnc1)[C@@H]1CN(Cc2ccco2)C[C@@H]2CCCO[C@@H]21	-4.7
CNC(=O)N1CCc2cc(C(=O)N(C)C)c(NCC3CC3)nc2CC1	4.02
Cn1cc(CN2C[C@@H](NC(=O)c3cscn3)[C@H]3OCCC[C@H]32)cn1	-41.4
O=c1c(-c2ccnc(N3CCC[C@H]3CO)n2)cnc2sccn12	47.6
CNc1cncc(C2CCCN2C(=O)Cn2c(=O)oc3ccccc32)n1 (stereo unspecified)	130
O=C(NCCCO)c1cc(-c2cc[nH]n2)n2ccccc12	48.6
